Data taken from PubChem BioAssay (NCI).
This is part of a sample that, as a whole, favours compounds with a hit. Of some 79,000 tested, about 15% had one in any assay. Rule as the data show it: active = growth inhibition above about 70%; inactive = the rest. Where a SMILES comes first, the peptide text is derived from it. The star is where a group is joined. Cbz = O=C(OCc1ccccc1)*; OBn = c1ccc(CO*)cc1

Legend:
[1] = NCI Yeast Anticancer Drug Screen. Data for the rad50 strain (AID 155);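 also: 0% = growth of vehicle-only cultures of the same strain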; conditions: S. cerevisiae rad50 strain growth inhibition; at 50.0 µM; stronger effect = higher value
Outline: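 Readout: growth inhibition relative to vehicle-treated cultures. Compound exposure was carried out in a genetically defined yeast strain deficient in DNA damage repair.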

[2] = NCI Yeast Anticancer Drug Screen. Data for the mec2-1 strain (AID 157); conditions: S. cerevisiae mec2-1 strain, at 50.0 µM, stronger effect = higher value
Outline: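 Test agents were screened against the mec2-1 yeast strain, with defined DNA repair or cell cycle alteration. Growth was scored as inhibition against vehicle-only controls.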

[3] = NCI Yeast Anticancer Drug Screen. Data for the sgs1 mgt1 strain (AID 161);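 also: 0% = growth of cultures given vehicle only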; conditions: S. cerevisiae sgs1 mgt1 strain, at 50.0 µM, stronger effect = higher value
Outline: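 Genetically altered yeast, compound exposure, growth inhibition relative to vehicle.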

[4] = NCI Yeast Anticancer Drug Screen. Data for the cln2 rad14 strain (AID 165);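 also: 0% = growth equal to vehicle treated cultures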; conditions: S. cerevisiae cln2 rad14 strain, at 50.0 µM, stronger effect = higher value
Outline: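 Growth of compound-exposed yeast (cln2 rad14 genotype) measured and expressed as inhibition relative to vehicle.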

[5] = NCI Yeast Anticancer Drug Screen. Data for the bub3 strain (AID 167); conditions: S. cerevisiae bub3 mutant strain, at 50.0 µM, stronger effect = higher value
Outline: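 Readout: yeast growth inhibition, expressed relative to vehicle-only wells. The test organism is a mutant strain from a panel with lesions in DNA repair or checkpoint genes.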

[6] = NCI Yeast Anticancer Drug Screen. Data for the mlh1 rad18 strain (AID 175); conditions: S. cerevisiae mlh1 rad18 strain growth inhibition; at 50.0 µM; stronger effect = higher value
Outline: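 In this whole-cell yeast screen, a strain with altered DNA damage repair is challenged with compound, and its growth is measured against matched vehicle-treated controls.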

Measured: growth inhibition

CN(C)CCCNc1nc(Cl)nc2nc(-c3ccccc3)c(-c3ccccc3)nc12
inactive: [1] 50.2% | [2] 31% | [3] 60.5% | [4] 36% | [5] 28.9% | [6] 61.2%

CN1CCS(=O)(=O)C2CCCCC2C1=O (stereo unspecified)
inactive: [1] 1.25% | [2] -13.4% | [3] 4.85% | [4] 11.8% | [5] 10.5% | [6] 1.1%

C=CCC(CNC(C)=O)(C1=CCCCC1)c1ccccc1 (stereo unspecified)
inactive: [1] 1.95% | [2] 13% | [3] 13.1% | [4] 19.8% | [5] 17.1% | [6] 12.7%

NC(=O)NC(N)=O
inactive: [1] 13.3% | [2] -10.4% | [3] -9.95% | [4] -34.1% | [5] 18.9% | [6] 21.9%

O=C(Nc1cccc([N+](=O)[O-])c1)c1ccc(Cl)cc1
inactive: [1] -5.95% | [2] -10.8% | [3] 8% | [4] -49.5% | [5] -9.5% | [6] -3.95%

CCCCCCCCCC(C(=O)OCC)(C(=O)OCC)C1CCCC1
inactive: [1] -26.9% | [2] -4.6% | [3] -12.1% | [4] 5.75% | [5] -7.8% | [6] -30.1%

CCC(O)C(CC)CC (stereo unspecified)
inactive: [1] 13.8% | [2] -19.7% | [3] -4.2% | [4] 17% | [5] -10.2% | [6] 14.9%

O=C1OCCC1n1cc(F)c(=O)[nH]c1=O (stereo unspecified)
inactive: [1] 3.15% | [2] -5.3% | [3] -3.45% | [4] -39% | [5] -20.2% | [6] -2%

O=C(Nc1ccccc1Br)c1ccc(F)cc1
inactive: [1] -0.9% | [2] 3.1% | [3] -11.3% | [4] -18.4% | [5] 14.8% | [6] 14.6%

O=C(O)/C(=C\c1cc2c(cc1[N+](=O)[O-])OCO2)c1ccccc1
inactive: [1] 3.8% | [2] -5.35% | [3] 6.8% | [4] -41% | [5] -22.9% | [6] 17.9%

CN(C)c1ccc(C=C(C(=O)c2ccccc2)C(=O)c2ccccc2)cc1
inactive: [1] 9.45% | [2] 1.9% | [3] 0.75% | [4] 8.6% | [5] 20.1% | [6] 37%

CC(=O)Oc1nc2ccccc2n1C(C)=O
inactive: [1] 15.3% | [2] 20.9% | [3] 20.6% | [4] -5.1% | [5] 39.5% | [6] 5.55%

COc1cccc(CCC(=O)O)c1
inactive: [1] -11.7% | [2] -9.75% | [3] -21.6% | [4] 31% | [5] -1.45% | [6] 2.7%

O=C1C2C3C=C4c5ccccc5N(c5ccccc5)C4([C@@H]2C(=O)N1c1ccc(F)cc1)[C@H]1C(=O)N(c2ccc(F)cc2)C(=O)[C@@H]31 (stereo partly specified)
inactive: [1] 35% | [2] 23.6% | [3] 11.5% | [4] 40.1% | [5] 21.4% | [6] 34.9%

CCC(=O)C(C)C(=O)CCC(=O)Nc1cc(Cl)ccc1Cl (stereo unspecified)
inactive: [1] 21.4% | [2] 18.5% | [3] 18.6% | [4] 20.2% | [5] 18.1% | [6] 19.6%

CCCCOc1ccc(N)cn1
inactive: [1] -5.05% | [2] -4.85% | [3] 6.15% | [4] -16.4% | [5] 32.7% | [6] -5.45%

N#CCc1c(-c2ccccc2)n(S(=O)(=O)c2ccccc2)c2ccccc12
inactive: [1] 4.45% | [2] -2.55% | [3] -20.6% | [4] 8.45% | [5] -9.9% | [6] -5.3%

CNc1c([N+](=O)[O-])cc2[nH]c(C)nc2c1[N+](=O)[O-]
inactive: [1] 22.4% | [2] 19.3% | [3] 42.9% | [4] 0.05% | [5] 0.95% | [6] 11.6%

COc1ccc(-c2nnc3n(C)c4ccccc4n3c2=O)cc1
inactive: [1] 3.25% | [2] 8.55% | [3] 16.4% | [4] 26.5% | [5] 23.4% | [6] -23.2%

COc1cc(-c2oc3c(OC)c(OC)cc(O)c3c(=O)c2OC)ccc1O
inactive: [1] 11.7% | [2] -8.1% | [3] -8.7% | [4] -5.3% | [5] -9.05% | [6] -0.05%

NC(=O)NC(NC(=O)NC(NC(N)=O)c1ccco1)c1ccco1 (stereo unspecified)
inactive: [1] 11.3% | [2] 15.4% | [3] 10.7% | [4] 6.1% | [5] 2.05% | [6] 15.3%

CC(=O)OC1CCC2(C)C(CCC3C2CCC2(C)C3CCC2C(C)(C)O)C1 (stereo unspecified)
inactive: [1] -2.2% | [2] 0.3% | [3] -16.4% | [4] -9.15% | [5] -2.45% | [6] 20.6%

CN(Cc1cnc2nc(N)nc(N)c2n1)c1ccc(C(=O)NC(CCC(=O)NC(CCC(=O)O)C(=O)O)C(=O)O)cc1 (stereo unspecified)
inactive: [1] 34.7% | [2] 20.6% | [3] 32.8% | [4] 13.5% | [5] 33.5% | [6] 36.2%

Cc1ccc(S(=O)(=O)CC(O)(C(C)C)C(C)C)cc1
inactive: [1] -19% | [2] -8.6% | [3] -14.2% | [4] 12.8% | [5] 16.6% | [6] -17.4%

CCCCCCCCCCCCCCC(O)CO (stereo unspecified)
inactive: [1] -11.3% | [2] -12.7% | [3] -4.45% | [4] -102% | [5] -27.1% | [6] -20.9%

CN(C)Cc1ccccc1C(=C(c1ccccc1)c1ccccc1)c1ccccc1
inactive: [1] -15.1% | [2] -4.65% | [3] -8% | [4] -23.6% | [5] -0.8% | [6] -10.9%

COc1ccc(Cl)cc1NC(=O)c1cccc([N+](=O)[O-])c1
inactive: [1] -2.45% | [2] 0.7% | [3] 12.9% | [4] -13.9% | [5] 16.9% | [6] -1.25%

Nc1ccc2c(c1)CC1CC(=O)NN=C21 (stereo unspecified)
inactive: [1] 29.5% | [2] 9.95% | [3] 9.4% | [4] 3.35% | [5] -3.15% | [6] -22.2%

COc1ccccc1NC(=S)N/N=C/c1cccc(C)n1
inactive: [1] 9.45% | [2] -9.9% | [3] 20.1% | [4] -3.7% | [5] 5.5% | [6] 40%

COc1cccc(/C=C\C#N)c1
inactive: [1] -23.1% | [2] -1.3% | [3] -45% | [4] -7.05% | [5] -26.9% | [6] -22.1%

OCC(O)C(O)Cc1cnc(C(O)C(O)C(O)CO)cn1 (stereo unspecified)
inactive: [1] 6.65% | [2] 5.65% | [3] -6.95% | [4] -20.2% | [5] -9.45% | [6] 6.4%

CCCCCCCCCCCCSCCO
inactive: [1] 20.9% | [2] 10.8% | [3] 39% | [4] 31.4% | [5] 17.1% | [6] 39%

O=C(CCc1cc(O)cc(O)c1)NCCc1cc(O)cc(O)c1
inactive: [1] 6.55% | [2] 5.9% | [3] 17.4% | [4] 26.4% | [5] 8.8% | [6] -46%

O=C(O)c1ccccc1/C=N\N(CCO)C1=NCCN1
inactive: [1] 21.4% | [2] 13.1% | [3] 13.9% | [4] -25.1% | [5] 2.95% | [6] 19%

Cn1nnnc1CC(=O)O
inactive: [1] 1.3% | [2] -12.9% | [3] 1.15% | [4] -22.8% | [5] -2.05% | [6] -12.5%

CC1(C)C=C(S(=O)(=O)c2ccccc2)Oc2ccccc2O1
inactive: [1] 15.3% | [2] 8% | [3] 24.2% | [4] 9.2% | [5] 47.8% | [6] 31.9%

O=C(NC(CO)C(=O)N1CCCC1C(=O)OCc1ccccc1)OCc1ccccc1 (stereo not drawn) (Cbz-Ser-Pro-OBn; configuration not given here)
inactive: [1] 8.55% | [2] 7% | [3] 7.05% | [4] 23.9% | [5] 4.45% | [6] 7.6%

CCOc1ccc(/C=C(\NC(=O)c2ccccc2)C(=O)Nc2ccccc2)cc1OC
inactive: [1] 4.8% | [2] -12.6% | [3] -4.45% | [4] -25.6% | [5] -0.15% | [6] 2.1%

N#Cc1ccc(NC(=O)C(CC(=O)OCc2ccccc2)NC(=O)OCc2ccccc2)cc1 (stereo unspecified)
inactive: [1] -2.75% | [2] 4.65% | [3] 3.85% | [4] 7.3% | [5] 50.8% | [6] -8.05%

CSc1n[nH]c(SC)n1
inactive: [1] -4.3% | [2] -15.2% | [3] -4.15% | [4] 4.65% | [5] -11.2% | [6] -5.9%

Nc1ccn[nH]1
inactive: [1] 5.1% | [2] -0.05% | [3] 0.8% | [4] -2.25% | [5] 18.1% | [6] 1.35%
